Values joined by “and” are separate entries in the source; they are usually repeats but may differ in a detail not shown here. Equal entries are not always repeated. Out of some 5,500 compounds screened, about 2,000 (36%) were called active. Another 18% or so got no clear call; they are omitted. Cut-off read from the data, not from the text of the source: active = normalized growth mostly below about 0.91 (no sharp cut-off); inconclusive = no clear call, values can overlap the other calls; inactive = mostly above about 0.92. The list shows a part of the results.
Test: chemical genetic growth profiling, strain panel (AID 1159580);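 note: tested at 20 µM; growth read once vehicle control cultures reached saturation at 30 °C; 1 = growth at the plate median or of vehicle wells; lower values mean less growth of the strain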
Settings: S. cerevisiae deletion strains, growth OD

Measured: normalized growth

CC(=O)O[C@@H]1CC[C@@]2(C)C(CC[C@]3(C)C2CC=C2C4CC(C)(C)CC[C@]4(C(=O)O)CC[C@]23C)C1(C)C (stereo partly drawn)
active: locus YDR069C, strain doa4, stronger effect = lower value 0.84 | locus YGL173C, strain kem1, stronger effect = lower value 0.902 | locus YHR027C, strain rpn1, stronger effect = lower value 0.913 | locus YMR058W, strain fet3, stronger effect = lower value 0.655 | locus YNL209W, strain ssb2, stronger effect = lower value 0.793 | locus YOR106W, strain vam3, stronger effect = lower value 0.852 | locus YPL051W, strain arl3, stronger effect = lower value 0.833
inactive: locus YAL021C, strain ccr4, stronger effect = lower value 0.949 | locus YAL026C, strain drs2, stronger effect = lower value 0.957 | locus YAL030W, strain snc1, stronger effect = lower value 0.98 | locus YBL061C, strain skt5, stronger effect = lower value 0.955 | locus YBR009C, strain hhf1, stronger effect = lower value 1.01 | locus YBR021W, strain FUR4, stronger effect = lower value 1 | locus YBR023C, strain chs3, stronger effect = lower value 0.918 | locus YBR171W, strain sec66, stronger effect = lower value 1 | locus YBR229C, strain ROT2, stronger effect = lower value 0.992 | locus YBR231C, strain swc5, stronger effect = lower value 0.913 | locus YBR279W, strain paf1, stronger effect = lower value 0.982 | locus YCL011C, strain gbp2, stronger effect = lower value 0.965 | locus YCL016C, strain dcc1, stronger effect = lower value 0.96 | locus YCL029C, strain bik1, stronger effect = lower value 0.996 | locus YCL061C, strain MRC1, stronger effect = lower value 1 | locus YCL069W, strain vba3, stronger effect = lower value 1.01 | locus YCR088W, strain abp1, stronger effect = lower value 1.01 | locus YDL005C, strain med2, stronger effect = lower value 0.99 | locus YDL035C, strain GPR1, stronger effect = lower value 1.05 | locus YDL040C, strain nat1, stronger effect = lower value 1 | locus YDL074C, strain BRE1, stronger effect = lower value 1.07 | locus YDL101C, strain DUN1, stronger effect = lower value 0.975 | locus YDL134C, strain PPH21, stronger effect = lower value 0.974 | locus YDL185W, strain tfp1, stronger effect = lower value 0.976 | locus YDL192W, strain arf1, stronger effect = lower value 1.01 | locus YDR001C, strain nth1, stronger effect = lower value 1.01 | locus YDR101C, strain arx1, stronger effect = lower value 1.02 | locus YDR137W, strain rgp1, stronger effect = lower value 1.02 | locus YDR159W, strain sac3, stronger effect = lower value 1.03 | locus YDR162C, strain NBP2, stronger effect = lower value 1.03 | locus YDR195W, strain ref2 1.04 | locus YDR297W, strain sur2, stronger effect = lower value 0.939 | locus YDR318W, strain mcm21, stronger effect = lower value 1.01 | locus YDR334W, strain swr1, stronger effect = lower value 0.985 | locus YDR335W, strain msn5, stronger effect = lower value 0.957 | locus YDR388W, stronger effect = lower value 0.983 | locus YDR392W, strain spt3, stronger effect = lower value 0.95 | locus YDR502C, strain sam2, stronger effect = lower value 0.978 | locus YEL003W, strain gim4, stronger effect = lower value 0.976 | locus YEL037C, strain rad23, stronger effect = lower value 0.99 | locus YEL061C, strain CIN8 (second series), stronger effect = lower value 1.01 | locus YEL061C, strain CIN8, stronger effect = lower value 1 | locus YER015W, strain faa2, stronger effect = lower value 0.936 | locus YER016W, strain bim1, stronger effect = lower value 0.965 | locus YER110C, stronger effect = lower value 0.976 | locus YER111C, strain swi4, stronger effect = lower value 0.96 | locus YER155C, strain BEM2 (second series), stronger effect = lower value 0.964 | locus YER155C, strain BEM2, stronger effect = lower value 0.985 | locus YER167W, strain BCK2, stronger effect = lower value 1.01 | locus YFR010W, strain ubp6, stronger effect = lower value 0.949 | locus YGL078C, strain dbp3, stronger effect = lower value 0.977 | locus YGL086W, strain mad1, stronger effect = lower value 1.04 | locus YGL167C, strain pmr1, stronger effect = lower value 0.986 | locus YGL227W, strain vid30, stronger effect = lower value 1.01 | locus YGL240W, strain doc1, stronger effect = lower value 1.08 | locus YGL248W, strain PDE1, stronger effect = lower value 0.998 | locus YGL253W, strain hxk2, stronger effect = lower value 0.984 | locus YGR135W, strain pre9, stronger effect = lower value 0.954 | locus YGR229C, strain SMI1, stronger effect = lower value 0.988 | locus YGR252W, strain gcn5, stronger effect = lower value 0.982 | locus YHR013C, strain ard1, stronger effect = lower value 0.933 | locus YHR030C, strain SLT2, stronger effect = lower value 0.983 | locus YHR079C, strain IRE1 (second series), stronger effect = lower value 0.983 | locus YHR079C, strain IRE1, stronger effect = lower value 0.974 | locus YHR094C, strain hxt1, stronger effect = lower value 0.987 | locus YHR129C, strain ARP1, stronger effect = lower value 0.995 | locus YHR142W, strain chs7, stronger effect = lower value 0.958 | locus YHR200W, strain rpn10, stronger effect = lower value 0.987 | locus YIL066C, strain RNR3, stronger effect = lower value 1.03 | locus YIL073C, strain SPO22, stronger effect = lower value 1.01 | locus YIL125W, strain kgd1, stronger effect = lower value 0.999 | locus YIR030C, strain dcg1, stronger effect = lower value 0.985 | locus YJL092W, strain hpr5, stronger effect = lower value 1.01 | locus YJL095W, strain BCK1 (second series), stronger effect = lower value 0.966 | locus YJL095W, strain BCK1, stronger effect = lower value 1.01 and 0.986 | locus YJL115W, strain asf1, stronger effect = lower value 1.01 | locus YJL129C, strain trk1, stronger effect = lower value 1.02 | locus YJL134W, strain LCB3, stronger effect = lower value 0.996 | locus YJL154C, strain vps35, stronger effect = lower value 1.03 | locus YJL164C, strain tpk1, stronger effect = lower value 0.927 | locus YJL166W, strain qcr8, stronger effect = lower value 0.953 | locus YJL168C, strain set2, stronger effect = lower value 0.987 | locus YJL187C, strain SWE1 (second series), stronger effect = lower value 0.976 | locus YJR043C, strain POL32, stronger effect = lower value 1.06 | locus YJR066W, strain TOR1, stronger effect = lower value 0.882 | locus YKL009W, strain mrt4, stronger effect = lower value 1.03 | locus YKL068W, stronger effect = lower value 1.02 | locus YKL085W, strain MDH1 (second series), stronger effect = lower value 1.04 | locus YKL085W, strain MDH1, stronger effect = lower value 1.04 | locus YKL160W, strain elf1, stronger effect = lower value 0.954 | locus YKL190W, strain CNB1, stronger effect = lower value 1.03 | locus YKR001C, strain vps1, stronger effect = lower value 1 | locus YKR026C, strain gcn3, stronger effect = lower value 1.01 | locus YKR091W, strain srl3, stronger effect = lower value 1 | locus YLL001W, strain dnm1, stronger effect = lower value 1.01 | locus YLL026W, stronger effect = lower value 1 | locus YLL041C, strain sdh2, stronger effect = lower value 0.996 | locus YLR027C, strain aat2, stronger effect = lower value 0.981 | locus YLR039C, strain RIC1, stronger effect = lower value 1.1 | locus YLR058C, strain SHM2, stronger effect = lower value 0.989 | locus YLR102C, strain apc9, stronger effect = lower value 0.981 | locus YLR113W, strain HOG1, stronger effect = lower value 0.975 | locus YLR221C, strain rsa3, stronger effect = lower value 0.954 | locus YLR258W, strain gsy2, stronger effect = lower value 0.98 | locus YLR262C, strain YPT6 (second series), stronger effect = lower value 0.886 | locus YLR262C, strain YPT6, stronger effect = lower value 1.14 | locus YLR268W, strain sec22, stronger effect = lower value 1.01 | locus YLR320W, strain mms22, stronger effect = lower value 0.968 | locus YLR330W, strain CHS5, stronger effect = lower value 1 | locus YLR342W, strain FKS1 (second series), stronger effect = lower value 1.05 | locus YLR342W, strain FKS1, stronger effect = lower value 0.919 | locus YLR357W, strain rsc2, stronger effect = lower value 0.893 | locus YLR370C, strain arc18, stronger effect = lower value 0.957 | locus YLR371W, strain rom2, stronger effect = lower value 0.991 | locus YLR384C, strain iki3, stronger effect = lower value 0.981 | locus YLR418C, strain cdc73, stronger effect = lower value 0.984 | locus YML016C, strain PPZ1, stronger effect = lower value 0.99 | locus YML032C, strain rad52, stronger effect = lower value 1.01 | locus YML120C, strain ndi1, stronger effect = lower value 0.999 | locus YML124C, strain tub3, stronger effect = lower value 0.99 | locus YMR078C, strain ctf18, stronger effect = lower value 0.977 | locus YMR125W, strain sto1, stronger effect = lower value 1.01 | locus YMR129W, stronger effect = lower value 1.01 | locus YMR205C, strain PFK2, stronger effect = lower value 0.991 | locus YMR223W, strain ubp8, stronger effect = lower value 0.985 | locus YMR231W, strain pep5, stronger effect = lower value 0.99 | locus YMR263W, strain SAP30, stronger effect = lower value 0.985 | locus YMR307W, strain GAS1, stronger effect = lower value 0.985 | locus YNL067W, strain RPL9B, stronger effect = lower value 0.973 | locus YNL071W, strain lat1, stronger effect = lower value 1.02 | locus YNL153C, strain GIM3, stronger effect = lower value 0.988 | locus YNL183C, strain NPR1, stronger effect = lower value 0.914 | locus YNL233W, strain BNI4, stronger effect = lower value 0.991 | locus YNL248C, strain rpa49, stronger effect = lower value 1.03 | locus YNL250W, strain rad50, stronger effect = lower value 0.959 | locus YNL271C, strain bni1, stronger effect = lower value 0.981 | locus YNL298W, strain CLA4, stronger effect = lower value 0.995 | locus YNL307C, strain MCK1, stronger effect = lower value 0.985 | locus YNL322C, strain KRE1 (second series), stronger effect = lower value 0.988 | locus YNR049C, strain mso1, stronger effect = lower value 1.01 | locus YNR052C, strain pop2, stronger effect = lower value 0.985 | locus YOL012C, strain htz1 0.851 | locus YOL147C, strain pex11, stronger effect = lower value 1.01 | locus YOR001W, strain rrp6, stronger effect = lower value 1.02 | locus YOR061W, strain CKA2, stronger effect = lower value 1.04 | locus YOR069W, strain VPS5, stronger effect = lower value 0.989 | locus YOR070C, strain gyp1, stronger effect = lower value 0.986 | locus YOR080W, strain dia2, stronger effect = lower value 1 | locus YOR083W, strain WHI5, stronger effect = lower value 0.968 | locus YOR136W, strain idh2, stronger effect = lower value 0.979 | locus YOR144C, strain elg1, stronger effect = lower value 0.981 | locus YOR184W, strain ser1, stronger effect = lower value 1.05 | locus YOR231W, strain MKK1, stronger effect = lower value 0.966 | locus YOR265W, strain rbl2, stronger effect = lower value 0.984 | locus YOR270C, strain vph1, stronger effect = lower value 0.946 | locus YOR290C, strain snf2, stronger effect = lower value 0.983 | locus YOR316C, strain cot1, stronger effect = lower value 0.98 | locus YPL078C, strain atp4, stronger effect = lower value 0.992 | locus YPL106C, strain sse1, stronger effect = lower value 0.923 | locus YPL240C, strain hsp82, stronger effect = lower value 0.985 | locus YPL256C, strain CLN2, stronger effect = lower value 0.982 | locus YPR119W, strain clb2, stronger effect = lower value 0.981 | locus YPR141C, strain kar3, stronger effect = lower value 0.982 | locus YPR163C, strain tif3, stronger effect = lower value 0.991 | locus YPR167C, strain met16, stronger effect = lower value 0.987 | strain wtn01, stronger effect = lower value 1.03

Reference: PubChem BioAssay AID1159580 (chemical genetic matrix, 2015)
